# Compounds with a hit are over-represented: about 8.8% of the library has one in this group of screens.
# HTT ATP protect – qHTS Multiplex Assay to Identify Dual Action Probes in a Cell Model of Huntington: Cytoprotection (ATP). Potency, µM (titrated, usually from 56.4 µM), without a hit: cytoprotection (ATP increase), most hits filed as activators. 230,000 compounds, 0.14% hits. PC12 HTT-Q103 induced, cytoprotection, ATP luminescence, 40 h; active = well fitted curve in the direction sought with a large enough effect; inconclusive = small, poorly fitted or top-dose-only effect, or another doubt; inactive = no such curve, though single readings can be large; an effect the other way counts as inactive or inconclusive; note: % of control where 0% means no effect; nearly all actives have a fitted effect of over 45% in size
#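 Readout: ATPlite luminescence (ATP level). Model: stable PC12, inducible Htt exon1 Q103-GFP. Inducer: tebufenozide, 100 nM final. Compounds: dose series. No G418 in medium.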
# HPGD inh – qHTS Assay for Inhibitors of HPGD (15-Hydroxyprostaglandin Dehydrogenase); purified HPGD, NADH fluorescence kinetic, PGE2 substrate; 150,000 compounds, 4.3% hits; Potency, µM, for the others: at the top dose activity change, negative = inhibition, actives largely listed as inhibitors; 15-hydroxyprostaglandin dehydrogenase [NAD(+)] (Homo sapiens), P15428; note: % is set by controls: 0 for no effect and ±100 for the full control effect
#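 20 nM HPGD preincubated 15 min at room temperature with compound in 50 mM Tris-HCl pH 8, 0.01% Tween 20. Started with 1 mM NAD+ and 30 uM prostaglandin E2; NADH fluorescence (360/450 nm) read 5 times over 30-s intervals, last minus first.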
# ALDH1A1 block – qHTS Assay for Inhibitors of Aldehyde Dehydrogenase 1 (ALDH1A1); Aldehyde dehydrogenase 1A1 (Homo sapiens), P00352; Purified ALDH1A1, NADH fluorescence, propionaldehyde substrate; Potency, µM (top dose mostly 75.3 µM), inactives show at the highest dose activity, negative = inhibition, hits mostly inhibitors; 220,000 compounds, 7.3% hits;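 note: plate controls were no enzyme wells and a reference inhibitor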
# Target sequence (P00352 whole entry, looked up): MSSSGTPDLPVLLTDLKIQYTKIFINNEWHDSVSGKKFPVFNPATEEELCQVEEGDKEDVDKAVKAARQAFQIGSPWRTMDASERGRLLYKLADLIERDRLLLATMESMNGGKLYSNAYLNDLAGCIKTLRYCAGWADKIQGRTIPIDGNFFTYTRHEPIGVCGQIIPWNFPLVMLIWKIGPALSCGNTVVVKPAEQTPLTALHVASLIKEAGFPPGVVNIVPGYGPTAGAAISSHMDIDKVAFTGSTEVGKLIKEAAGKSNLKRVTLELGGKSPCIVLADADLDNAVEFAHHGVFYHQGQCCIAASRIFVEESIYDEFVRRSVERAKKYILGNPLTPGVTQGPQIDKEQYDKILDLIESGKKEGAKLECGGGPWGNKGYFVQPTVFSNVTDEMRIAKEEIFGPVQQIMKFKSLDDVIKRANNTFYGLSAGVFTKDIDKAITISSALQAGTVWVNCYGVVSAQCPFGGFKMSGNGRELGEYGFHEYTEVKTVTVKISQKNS
# LMNA splice mod – qHTS Assay for Modulators of Lamin A Splicing. HeLa LMNA splicing GFP/RFP minigene ratio, 48 h. Potency, µM (top dose mostly 46.1 µM), for inactives: top-dose ratio change, negative = inhibition, most hits filed as inhibitors. 200,000 compounds, 0.01% hits. AID 1487, 2009; active = well fitted inhibition curve with a large enough effect in the signal ratio, with a control signal flat, not every such curve was filed as active; inconclusive = small, poorly fitted or top-dose-only effect, or effect the other way, or a change in a side signal; the % refers to the signal ratio; note: % is set by controls: 0 for no effect and ±100 for the full control effect
#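 Read-out is the ratio of GFP to DsRed2 object intensity, acquired by 488 nm laser-scanning cytometry on HeLa lamin A-EGFP minigene reporter cells. Compound incubation 48 hrs at 37 °C in Opti-MEM with 2% FBS; DMSO 0.5% final.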
# HTT aggregate – qHTS Multiplex Assay to Identify Dual Action Probes in a Cell Model of Huntington: Aggregate Formation (GFP) | PC12 HttQ103-GFP aggregates, Acumen cytometry, 40 h | Potency, µM (top dose mostly 46.1 µM), for the others: top-dose activity change, negative = inhibition, usual class: inhibitors | 220,000 compounds, 1.1% hits | AID 1688, 2009; active = well fitted curve in the direction sought with a large enough effect; inconclusive = small, poorly fitted or top-dose-only effect, or another doubt; inactive = no such curve, though single readings can be large; an effect the other way counts as inactive or inconclusive; note: % is set by controls: 0 for no effect and ±100 for the full control effect; nearly all actives have a fitted effect of over 60% in size
#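 Using laser scanning cytometry, GFP-positive aggregates were counted after lysis of PC12 cells induced with 100 nM tebufenozide to express HTT exon 1 Q103–GFP. Compounds were tested in titration.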
# * = called active by the depositor; u = inconclusive; x = not tested or not shown; [ ] = another dose, or the depositor's remark. Unless noted, calls come from the whole dose curve; as a rule, active = well fitted inhibition curve with a large enough effect (not every such curve was filed as active); inconclusive = small, poorly fitted or top-dose-only effect, or another doubt; inactive = no such curve, though single readings can be large or run the other way. Potency is the fitted concentration of half-maximal effect.
SMILES,HTT ATP protect,HPGD inh,ALDH1A1 block,LMNA splice mod,HTT aggregate
COc1ccc2c(c1)O[C@H](c1ccc3c(c1)OCO3)[C@@H](OC(=O)NS(=O)(=O)c1ccc(C)cc1)C2=O,x,-2%,u,x,x
CCc1ccc(NC(=O)N(CCN2CCOCC2)Cc2ccc3c(c2)CCCN3CC)cc1,-1%,u,u,13%,11%[9.22 µM]
CC(NC(=O)CSc1n[nH]c(-c2ccccc2Cl)n1)c1nc2ccccc2[nH]1 (configuration not stated),x,x,x,1%[46 µM],x
COCCNCC(=O)C12CC3CC(CC(C3)C1)C2,-2%[0.074 µM],-3%,10µM*,6%,-16%
CS(=O)(=O)N1CCC2(CCN(Cc3ccncc3)CC2)CC1,-5%,-18%,-2%,x,x
CCOC(=O)N1CCN(c2ncnc3c2oc2nc(C(C)C)c4c(c23)CCC4)CC1,11%[0.074 µM],u,1µM*,9%,2%
C/C(=N/NC(=O)c1ccc2nc[nH]c2c1)c1cccs1,-10%[10 µM],-17%,-4%,-12%,u
COc1ccc(/C=C2\CCn3c2nc2cc(C(=O)O)ccc2c3=O)cc1O,-19%[10 µM],14µM*,22µM*,-1%,-6%
N=c1ccn(Cc2ccccc2Cl)cc1,-44%,-6%,10%,u,u
CCOc1nc(-c2ccccc2O)nc2ccccc12,-2%[10 µM],13µM*,2%,-5%,-15%
CC(Oc1ccc(Cl)cc1)c1ccc(C#N)c(=O)[nH]1 (configuration not stated),-49%,x,u,x,-5%
CN1CCN(CCCNC(=O)CCCOc2cc(=O)n(C)c3ccccc23)CC1,-7%,7%,-1%,10%,9%
COc1ccc(-c2cc(-c3ccc(OC)cc3)nc(-c3ccc4c(c3)NC(=O)CO4)c2)cc1,-64%,-9%,u,21%,1%
COc1ccc(-c2csc(NC(=O)c3ccccc3NS(=O)(=O)c3ccc(F)c(F)c3)n2)cc1,-66%[10 µM],x,u,32%[46 µM],2.5µM*
CCc1nc2c(sc3nc4c(cc32)COC(C)(C)C4)c(=O)n1CCN(CC)CC,-13%,x,10µM*,u,18%
Cc1nc(SCC(=O)O)c2oc3ccccc3c2n1,-23%,18µM*,2%,-11%,10%
O=C(CSC1=NCCS1)Nc1ccnc2ccccc12,26%,-21%,3%,u,10µM*
CCOC(=O)CSc1n[nH]c(=S)s1,-25%[10 µM],x,x,x,-8%[9.22 µM]
CC(=O)Nc1ccc(C(=O)Nc2ccc(S(=O)(=O)N3CCCC3)cc2)cc1,-4%,-9%,u,17%,7%
O=C(C1=C[C@@H](C2CCCCC2)C[C@@H](OCCCCO)O1)N1CCN(Cc2ccccc2)CC1,12%[10 µM],x,16µM*,x,11%[9.22 µM]
COc1ccccc1-c1nc(NC2CC2)c2ccccc2n1,-43%,x,-12%,u,x
CCOc1cc(/C=N/NC(=O)C(C)Sc2ccccc2)ccc1O (configuration not stated),26%[10 µM],x,0%,u,30%[9.22 µM]
Cc1cc(C)nc(SCc2cc(=O)c(OC(=O)c3ccc(Cl)c([N+](=O)[O-])c3)co2)n1,1%[10 µM],11µM*,4%,-9%,-3%
CC1CCCCN1C(=O)c1cnn2c(C(F)(F)F)cc(-c3ccco3)nc12 (configuration not stated),-7%,7.1µM*,-5%,8%,9%
COc1ccc(OC)c2sc(N(Cc3cccnc3)C(=O)c3ccco3)nc12,x,x,x,-16%[46 µM],x
SMILES,HTT ATP protect,HPGD inh,ALDH1A1 block,LMNA splice mod,HTT aggregate
COc1ccc(NC(=O)c2cccc([N+](=O)[O-])c2)cc1,-76%,x,u,x,-12%
O=C(CCN1C(=O)C2CCCCC2C1=O)Nc1ccc(F)c(F)c1F (configuration not stated),-33%,x,10µM*,x,-1%
O[C@@H]1[C@@H]2c3cc4c(cc3CN3CCC(=C[C@@H]1O)[C@H]23)OCO4,-55%[40.3 µM],-4%,0%[20.9 µM],u,x
CCn1c(C)nc2cc(C(=O)N/N=C/c3cccc(OC)c3O)ccc21,-44%[10 µM],x,-3%,x,2µM*
C[N+]1(CC(=O)Nc2ccc(F)cc2)CCN(C(=O)c2ccco2)CC1,8%,-6%,-8%,-8%,-5%
CC(=O)C(=Cc1ccc(O)cc1)C(C)=O,6%[10 µM],x,7.1µM*,-5%[46 µM],-5%[9.22 µM]
C[N+]1(CC2COC(c3ccccc3)(C3CCCCC3)O2)CCCCC1 (configuration not stated),-59%,x,x,x,-24%

# Source: PubChem BioAssay (National Center for Advancing Translational Sciences (NCATS))
